Source: PubChem BioAssay
Autofluor counter: compound fluorescence in toxin protease inhibitor counterscreen; compound autofluorescence counterscreen, microsphere flow cytometry; hits give high values; fluorescence intensity (test concentration not listed); 360,000 tested, 3.1% active; AID 624483; in the data active = fluorescence intensity above about 16000; inconclusive = no clear call, values can overlap the other calls
Anthrax LF inh2: blocks Bacillus anthracis lethal factor protease | 360,000 tested, 0.12% active | multiplex microsphere protease cleavage assay, LF | AID 588501 | inhibition, % at 10 µM | P15917; also: plate controls were buffer without enzyme for full effect and enzyme alone for no effect
BoNT-A LC inh2: blocks Botulinum neurotoxin A light chain protease; multiplex microsphere protease substrate cleavage, flow cytometry; inhibition, % at 10 µM; 360,000 tested, 0.17% active; AID 588499; also: plate controls were buffer without enzyme for full effect and enzyme alone for no effect
BoNT-F LC inh: BoNT F light chain protease inhibition | Multiplex microsphere protease cleavage assay, flow cytometry | inhibition, % at 10 µM | 360,000 tested, 0.22% active | AID 588497; in the data active = inhibition above about 35%, passing the limit was not always enough; inconclusive = no clear call, values can overlap the other calls; also: plate controls were buffer without enzyme for full effect and enzyme alone for no effect
GDH-TPI counter: inhibits GDH-TPI coupling enzymes, artifact for Mtb FBA screen | GDH-TPI coupled enzyme counterscreen, NADH absorbance | inhibition, % at 4.8 µM | 360,000 tested, 1.2% active; in the data active = inhibition above about 30%;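 also: 0% = DMSO wells and 100% = wells lacking the enzyme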
FBA Mtb inh: inhibitors of M. tuberculosis fructose-bisphosphate aldolase. P9WQA3. purified M. tuberculosis FBA, fluorescence read-out. inhibition, % at 1 µM. 360,000 tested, 2.3% active; in the data active = inhibition above about 27%;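 also: 0% = vehicle and 100% = reference inhibitor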
Target sequence (P9WQA3 whole entry, looked up): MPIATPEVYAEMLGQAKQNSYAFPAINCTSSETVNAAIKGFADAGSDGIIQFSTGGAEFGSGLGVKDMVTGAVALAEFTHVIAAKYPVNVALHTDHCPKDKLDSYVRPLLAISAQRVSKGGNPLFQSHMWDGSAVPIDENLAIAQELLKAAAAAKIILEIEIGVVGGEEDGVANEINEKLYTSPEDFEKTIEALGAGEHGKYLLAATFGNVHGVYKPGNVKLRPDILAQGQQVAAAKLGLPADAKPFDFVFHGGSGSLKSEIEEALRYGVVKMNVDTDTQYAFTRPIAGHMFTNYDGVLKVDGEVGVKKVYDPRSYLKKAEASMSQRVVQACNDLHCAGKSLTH
* hit, by the source's call; ? = inconclusive; / = not tested or not shown. Only some compounds are listed: those with a hit (about 6.7% of all), similar ones and a draw of the others. Rule as the data show it, unless noted: active = inhibition above about 30%; inconclusive = no clear call, values can overlap the other calls; inactive = below that.

SMILES	Autofluor counter	Anthrax LF inh2	BoNT-A LC inh2	BoNT-F LC inh	GDH-TPI counter	FBA Mtb inh
CCOc1cc(NC(=S)N2CCC(C(N)=O)CC2)c(C(=O)OC)cc1OCC	3347	-2	-1	-5	4	-2
COc1cc(/C=C2\S/C(=N/S(=O)(=O)Cc3ccccc3)NC2=O)c([N+](=O)[O-])cc1OC	3635	-4	0	-7	33*	-4
Cc1ccc(C(=O)N/C(=C\c2cccnc2)c2nc3ccccc3[nH]2)cc1	2471	-3	-1	-11	29	2
COc1cc(/C=C/C(=O)NCC(=O)N2CCC(N(C)CCN3CCOCC3)CC2)ccc1OC(C)C	2714	-1	-1	-2	13	13
COc1ccc(N2CCN(S(=O)(=O)c3cccc(C(F)(F)F)c3)CC2)cc1	20076*	-11	1	-4	-13	0
c1ccc(CSc2nnc(-c3cccs3)n2Cc2ccco2)cc1	20965*	-1	-5	-7	-12	1
Cc1cc(C)c2c(C)nn(C3CCCCC3)c2n1	16323*	-4	?	0	6	6
CC1(c2ccc([N+](=O)[O-])cc2)NC(=O)N(CC(=O)c2ccc3c(c2)OCO3)C1=O (stereo not drawn)	?	-3	2	?	10	0
COc1ccc(NCC(=O)Nc2ccccc2C#N)cc1Cl	21530*	-8	2	5	-4	1
Cc1ccccc1-c1nc(CN2CCC(C(=O)NCCCN3CCCC3)CC2)c(C)o1	17690*	-6	-2	-8	10	-1
CC(=O)c1ccc(OC(=O)COc2ccccc2Cl)cc1	32253*	-115	-126	?	15	-1
COc1ccc(C(=O)NC(C(=O)NCC(=O)Nc2c(C)cccc2C)C(C)C)cc1 (stereo not drawn)	2566	-1	0	1	0	1
COc1cc(O)c(C=NN2C(=O)CSC2=S)c(OC)c1	3523	-7	1	-4	15	0
Cn1c(-c2ccccc2)c(/C=N/NC(=O)c2ccc(O)cc2)c2ccccc21	4311	-5	-1	0	52*	3
CSc1ccccc1NC(=O)CSCc1ccccc1Br	3218	3	0	5	17	1
COc1ccc(C(=O)Nc2ccc3c(c2)nc(CCNC(C)=O)n3C)cc1	20535*	0	0	-2	-4	4
CC(=O)C[C@H]1c2ccccc2S(=O)(=O)N1C1CCCC1	4081	-8	0	-4	-6	-2
O=C1C(C=NCCCn2ccnc2)=C(O)c2ccccc21	4063	-10	0	9	28	0
O=C(Nc1ccc2c(c1)OCO2)N1CCN(C/C=C/c2ccccc2)CC1	17067*	-2	-2	-4	3	-1
CCN(CC)c1ccc(Nc2cc3n(c(=O)n2)CCc2cc(OC)c(OC)cc2-3)cc1	3810	-12	-3	?	38*	1
CCCN1C(=O)C(O)(c2c(C)[nH]c3ccccc23)c2ccccc21 (stereo not drawn)	3980	4	-5	-15	-3	-1
CCn1c(SCC(=O)Nc2ccccc2)nnc1-c1ccc(S(=O)(=O)N2CCOCC2)cc1	9473	-8	0	0	-2	1
Cc1cc(OCC(=O)N2CCC(C(=O)O)CC2)c2c(C)cc(=O)oc2c1	4147	-4	0	-1	6	130*
NS(=O)(=O)c1cccc(NC(=O)Cn2cnc3ccccc3c2=O)c1	20676*	-4	3	2	-1	7
CCOC(=O)C1=C(C)NC(SCC(N)=O)=C(C#N)C1c1ccncc1 (stereo not drawn)	3539	-5	0	-5	7	4
CN(CC(=O)NCCc1ccc(F)cc1)Cc1ccccc1	5498	-3	-2	-2	-7	0
CC1CCCC(NC(=O)CSc2nnc(-c3cccnc3)n2N)C1C (stereo not drawn)	18627*	3	1	10	-3	0
O=C(c1ccc(N2CCCCC2)c([N+](=O)[O-])c1)N1CCOCC1	16276*	-3	0	1	10	-4
O=C(c1cccs1)n1cc(C(=S)N2CCOCC2)c2ccccc21	20879*	-1	0	1	-7	-2
O=C(CSc1nnc2c(Cl)cc(Cl)cn12)NC1CCS(=O)(=O)C1 (stereo not drawn)	3287	-1	0	2	9	1
